Screens as filed in PubChem BioAssay.
This is a sample that favours compounds with a hit; in the whole collection about 6% have one here.
DRD3 agonist = D3 dopamine receptor (human) agonism; P35462; D3R DiscoveRx beta-arrestin cells, luminescence, 90 min; max activation, %; 410,000 compounds, 0.58% hits; AID 652048; in the data active means max activation above about 30%
Target sequence (P35462 whole entry, looked up): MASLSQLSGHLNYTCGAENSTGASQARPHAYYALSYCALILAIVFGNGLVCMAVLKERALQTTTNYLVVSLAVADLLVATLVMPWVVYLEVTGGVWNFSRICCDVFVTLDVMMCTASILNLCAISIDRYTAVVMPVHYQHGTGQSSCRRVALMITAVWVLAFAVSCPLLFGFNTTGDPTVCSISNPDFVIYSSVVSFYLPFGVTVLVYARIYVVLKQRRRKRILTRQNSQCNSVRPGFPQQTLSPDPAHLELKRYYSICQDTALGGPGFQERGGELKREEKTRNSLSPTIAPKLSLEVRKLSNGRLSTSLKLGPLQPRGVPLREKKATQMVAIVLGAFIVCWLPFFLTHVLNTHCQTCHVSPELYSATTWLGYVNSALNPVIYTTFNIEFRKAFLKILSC
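Agonist-mode cell screen: cells plated at 1500/well and incubated overnight at 37 °C, then exposed to library compounds for 90 min at 37 °C. Detection reagent was added for 30–60 min at room temperature, and luminescence was read.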
DRD3 antagonist = D3 dopamine receptor (human) antagonism; P35462; D3R cells, DiscoveRx beta-arrestin luminescence, antagonist mode; hits give low values; max response, negative = inhibition, %; 360,000 compounds, 2.5% hits; AID 652054; in the data active means max response below about -50%; inconclusive means no clear call, values can overlap the other calls
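Cells expressing the human receptor were seeded at 1500 cells/well, incubated overnight at 37 degrees C in 5% CO2, then exposed to library compounds with dopamine controls for 90 minutes at 37 degrees C before luminescent detection.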
D1 agonist = human D1 receptor agonism; P21728; HEK293 T-REx D1 cells, calcium flux, agonist mode; activation, % at 2 µM; 360,000 compounds, 1% hits; in the data active means activation above about 30%
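Tetracycline-induced HEK293 TREx D1 cells, force-coupled to calcium signalling, were dye-loaded with a no-wash calcium kit. Compound was pin-added after a 10 s baseline. Fluorescence was read kinetically at 1 cycle/s for 180 s, with calcium rises flagged as agonism.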
D1 PAM = potentiators of human D1 dopamine receptor; P21728; HEK293 TREx D1 cells, calcium flux, dopamine EC20 potentiation; potentiation, % at 10 µM; 360,000 compounds, 0.036% hits; in the data active means potentiation above about 30%
D1 antag = blocks dopamine activation of the human D1 receptor; HEK293 TREx D1 cells, calcium flux, dopamine EC80; hits give low values; activity change, negative = inhibition, % at 10 µM; 360,000 compounds, 3.2% hits; AID 504652; in the data active means activity change below about -30%
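Using tetracycline-induced force-coupled D1 Hek293 cells and a calcium dye, signals were followed for 180 s after compound, then for 180 s after EC80 dopamine, to detect inhibitors.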
Hits are given with their value; . = inactive; ? = inconclusive; / = no result given; ! = not confirmed by another sample.

SMILES	DRD3 agonist	DRD3 antagonist	D1 agonist	D1 PAM	D1 antag
O=C(CN1C(=O)COc2ccccc21)NCCN1CCC(Cc2ccccc2)CC1	.	-57	.	.	.
COc1ccccc1S(=O)(=O)Cc1ccc(C(=O)N2CCN(c3cc(Cl)ccc3C)CC2)o1	.	/	.	.	.
CC(NC(=O)c1cc(Br)ccc1Cl)c1ccccc1 (stereo not given)	.	.	.	.	-45.7
O/N=C/c1ccc2ccccc2n1	.	.	.	.	.
O=C(CN1C(=O)NC2(CCCC2)C1=O)OCc1ccc(Br)cc1	.	.	.	.	-66
O=C(CCCCCN1C(=O)c2cccc3cccc(c23)C1=O)NC1CCS(=O)(=O)C1 (stereo not given)	.	.	.	.	-31.1
N/C(=N\OC(=O)c1cc(Cl)ccc1Cl)c1cccnc1	.	.	.	.	-57
CC1=C(C(=O)NCc2ccc(Cl)cc2)C2(CCCCCC2)OC1=O	.	/	44.9	.	.
COc1ccc(CN=C2NN=C(c3ccc(Cl)cc3)CS2)cc1	.	.	.	.	.
COc1ccc(C(=O)C2CCCN(Cc3ccc(NC(C)=O)cc3)C2)cc1OC (stereo not given)	.	.	.	.	-33
Cc1cccc(C)c1NC(=O)CN1CCN(C/C=C/c2ccccc2)CC1	.	?	/	/	/
COc1ccccc1C(=O)NC1CC2CCC(C1)N2Cc1ccccc1 (stereo not given)	.	-95	.	.	-50
Nc1nnc(SCC(=O)OCC(=O)Nc2ccccc2F)s1	.	.	.	.	-56
COc1ccc(NCc2cc3cc4c(cc3n(CC(=O)Nc3ccc(F)cc3F)c2=O)OCO4)cc1	.	/	66.0	.	.
Cc1cccc(NC(=O)C2CCN(c3nccc(C)n3)CC2)c1	.	.	.	.	-35
O=C(CSc1nc2c([nH]c3ccccc32)c(=O)n1-c1ccccc1)N1CCCCC1	.	/	.	.	.
O=C(C1CC2CCC1C2)N1CCN(Cc2ccc3c(c2)OCO3)CC1 (stereo not given)	.	-56	.	.	.
CCNc1ccc2noc3c2c1C(=O)c1ccccc1-3	.	.	313	.	-44
CC(C)COc1cccc(-c2cc(C(=O)N/N=C/c3ccncc3)c3ccccc3n2)c1	33.8	.	.	.	.
COc1cc(N=Nc2ccccc2C(=O)O)ccc1O	.	-58	.	.	.
CCCCN1C(=O)/C(=C2/Sc3ccccc3N2C)S/C1=N\c1ncn[nH]1	.	.	.	.	-54.4
CC(C)c1ccc(NC2CCCN(C(=O)CCN3CCCC3=O)C2)cc1 (stereo not given)	.	.	.	.	.
COc1ccc(CCNC(=O)CS(=O)Cc2nc(-c3ccc(C)cc3)oc2C)c(OC)c1 (stereo not given)	.	/	.	.	.
Cc1ccc(NS(=O)(=O)c2ccc(C(=O)N3CC(C)CC(C)C3)cc2)cc1 (stereo not given)	.	.	73	.	-42
CCC(=O)N1CCc2cc(S(=O)(=O)NC(CC(C)C)C(=O)NCc3ccc(F)cc3)ccc21 (stereo not given)	.	/	.	.	-40
SMILES	DRD3 agonist	DRD3 antagonist	D1 agonist	D1 PAM	D1 antag
Cc1cc(C)cc(NC(=O)Nc2c[nH]c(=O)[nH]c2=O)c1	.	/	.	.	.
O=C(NCCN1CCN(C(=O)c2cccs2)CC1)c1cccs1	.	-74	.	.	.
Cn1c(=O)oc2cc(S(=O)(=O)N3CCC(C(=O)NCC4COc5ccccc5O4)CC3)ccc21 (stereo not given)	.	.	.	.	-34.6
COc1ccccc1CNC(=O)CCS(=O)(=O)Cc1ccc(C)cc1	.	.	.	.	.
COC(=O)c1ccc(NC(=O)c2cccc(N3C(=O)C4C5C=CC(C6CC56)C4C3=O)c2)cc1 (stereo not given)	.	.	.	.	.
CC1C(=O)N2CCCc3cc(NC(=O)C(=O)NCCc4ccccc4)cc1c32 (stereo not given)	.	.	.	.	-35
Cc1ccc(CNC(=O)CN2CCN(Cc3ccc(C)cc3)C2=O)cc1	.	.	.	.	.
O=C(COc1ccccc1)N1CCN(C(=O)c2ccco2)CC1	.	.	.	.	.
Cc1ccccc1OC1(C)CCN(Cc2ccc(-c3ccccn3)cc2)C1 (stereo not given)	.	-75.4	/	/	/
CCc1nc(N)c(C#N)c(-c2ccc(F)cc2)c1C	.	.	.	.	.
CC1(C)Cc2cccc(OC(=O)NC3CCCCC3)c2O1	.	.	/	/	/
CC(C)(C)NC(=O)CN(c1cccc([N+](=O)[O-])c1)S(=O)(=O)c1ccccc1	.	.	.	.	.
Cc1nc(-c2nc(-c3c(C(=O)NN)noc3C)cs2)cs1	.	.	.	.	.
Cc1ccc(NS(=O)(=O)c2ccc(C(=O)OCC(=O)Nc3cc(C)on3)cc2)cc1	.	.	44	.	.
O=C(Nc1ccccc1N1CCOCC1)c1cccc2ccccc12	.	.	/	/	/
O=C(Nc1cccc(N2C(=O)C=CC2=O)c1)c1cccs1	/	/	.	.	.
COc1ccc(N(CC(=O)Nc2ccc(C)c(C)c2)S(=O)(=O)c2c(C)noc2C)cc1	.	.	.	.	-42
O=[N+]([O-])c1ccc(O)c(C=Nc2ccc3c(c2)OCO3)c1	.	-68.3	.	.	.
CCOc1ccc(CCNC(=O)c2sc3nc4n(c(=O)c3c2C)CCCC4)cc1OCC	.	/	.	.	.
O=C(CCC1CCCN(C(=O)c2cc(C3CC3)[nH]n2)C1)N1CCN(c2ccccn2)CC1 (stereo not given)	.	.	.	.	-32
COC1=CC(=O)OC(c2ccccc2)C1 (stereo not given)	.	.	/	/	/
CS(=O)(=O)NCCCNc1ccc(C(F)(F)F)cc1[N+](=O)[O-]	.	.	.	.	.
O=C(NCCN1CCC(n2c(=O)[nH]c3ccccc32)CC1)c1ccc(Cl)c(Cl)c1	.	-85	/	/	/
Cc1ccc(C(C)C)cc1OCCOCCN1CCCC1	.	-66.1	.	.	.
C=CCc1ccccc1OCCNCCCOC	.	-102	.	.	-46
SMILES	DRD3 agonist	DRD3 antagonist	D1 agonist	D1 PAM	D1 antag
CCOCCCNC(=O)c1cn(CC)c2ccc(S(=O)(=O)N3CCC(C)CC3)cc2c1=O	.	.	.	.	-34.5
CC(C)NC(=S)N1CCCN(c2ncccc2[N+](=O)[O-])CC1	.	.	.	.	.
COc1ccc(C2(CNC(C)=O)CCCC2)cc1OC	.	.	.	.	.
O=C(CCc1ccccc1)NC1CC(=O)N(c2cccc(F)c2)C1 (stereo not given)	.	/	.	.	/
Cc1cccc(C)c1N1C(=O)CC(N(O)c2ccccc2)C1=O (stereo not given)	.	.	.	.	-31
N#C/C(=C/c1ccc(C(=O)O)cc1)C(=O)NCc1ccccc1	.	.	.	.	.
O=[N+]([O-])c1cccc(-c2csc(Nc3ccccc3)n2)c1	.	.	.	.	-30
Cc1cccc(NC(=O)Cn2cc(C(=O)c3ccco3)c3ccccc32)c1C	.	/	.	.	.
C/C(=N\NC(=O)c1cc(-c2cccc(OC(C)C)c2)nc2ccccc12)c1cccnc1	.	.	.	.	-42.7
FCCCOc1ccc(/C=N/OCc2ccc(Cl)cc2)cc1	.	.	.	.	.
O=C(NC(c1ccccc1)c1ccc2ccccc2n1)C1CCN(CCOc2ccc(Cl)cc2)CC1 (stereo not given)	.	.	/	/	/
